# About 4,200 (1.3%) of roughly 330,000 compounds were called active. A call without a number means that no potency is given here. Not shown: some 6% with an inconclusive outcome. The call rests on the fitted dose curve; in most records, active means well fitted activation curve with a large enough effect; inconclusive means small, poorly fitted or top-dose-only effect; inactive means no such curve, though single readings can be large or run the other way. This excerpt belongs to a sample that is enriched for actives.
# Test: qHTS screen for small molecules that induce genotoxicity in human embryonic kidney (HEK293T) cells expressing luciferase-tagged ELG1; further: nearly all actives have a fitted effect of over 60% in size
# Conditions: HEK293T ELG1-luciferase reporter, luminescence, 16 h; series mostly up to 46 µM
# How it was run: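 HEK293T cells expressing luciferase-tagged ELG1 were exposed to compound or DMSO vehicle for 16 hr at 37 °C and 5% CO2. Luciferase activity was then measured with ONE-Glo after 30 min at room temperature.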
# Potency means the concentration at half of the fitted maximal effect.
row,SMILES,Potency
1,COC(=O)c1sc(NC(=O)c2csc3c2CCCC3)nc1C,2.59 µM (active)
2,CC(=O)Nc1ccc(NC(=O)COC(=O)C2CCC(C(C)(C)C)CC2)cc1 (centres undefined),inactive
3,CCc1ccc(NC(=O)N2CCN(c3ccccc3)CC2)cc1,inactive
4,COc1ccccc1-c1cc(C(=O)N2CCCCC2)no1,3.66 µM (active)
5,O=C1N[C@H](Cc2c[nH]c3ccccc23)COC(=O)[C@H](Cc2ccc(F)cc2)C/C=C\C[C@H]1CC(=O)N(CCO)Cc1ccccc1,inactive
6,Cc1ccc(C(=O)Nc2ccc(NC(=O)c3cccs3)cc2)c(C)c1,inactive
7,COc1cccc(-c2nc3cc(C)ccc3o2)c1,1.3 µM (active)
8,COC(=O)C1C(=O)c2c([nH]c(C(=O)OCCSC)c2C)CC1C (centres undefined),16.4 µM (active)
9,COc1ccc(-c2noc(CCC(=O)N3CCN(c4cccc(C)c4)CC3)n2)cc1,inactive
10,Cc1noc(NS(=O)(=O)c2ccc(N/C=C/C(=O)c3ccccc3)cc2)c1C,inactive
11,Cn1cncc1C#Cc1c(-c2ccsc2)sc2ccccc12,inactive
12,CCn1c(SCC(=O)NCC2CCCO2)nc2ccccc21 (centres undefined),inactive
13,Cc1ccc(C(=O)c2c(NC(=O)c3ccncc3)sc3c2CCCC3)cc1,inactive
14,COc1ccc(C(=O)Cc2cnn(-c3ccccc3)c2)c(O)c1,18.4 µM (active)
15,COc1cc(SC)ccc1C(=O)NNC(=O)C1COc2ccccc2O1 (centres undefined),inactive
16,O=C(Nc1cccc(S(=O)(=O)N2CCCCC2)c1)c1cncc(Br)c1,inactive
17,CC(=O)c1sc(N)nc1C,inactive
18,COc1cc(OC)cc(C(=O)NNC(=O)Cc2cccs2)c1,inactive
19,CCOC(=O)c1[nH]c2ccc(C)cc2c1N=C(C)N(C)C,inactive
20,COc1cc(/C=C/C(=O)OCC(=O)NCCCc2ccccc2)ccc1O,inactive
21,Cc1cc(C(=O)NCCc2ccc(Cl)cc2)c(C)o1,18.3 µM (active)
22,O=C(N=C1SC2CS(=O)(=O)CC2N1c1ccccc1)c1ccccc1 (centres undefined),inactive
23,NC(=O)COC(=O)/C=C/c1ccc2ccccc2n1,inactive
24,O=C(/C=C/NCc1ccc(F)cc1)c1ccccc1,inactive
25,CC1CCCCC12NC(=O)N(CC(=O)OCc1c(F)cccc1Cl)C2=O (centres undefined),inactive

row,SMILES,Potency
1,Cc1cccc(C(=O)OCC(=O)Nc2ccc(F)cc2)c1,inactive
2,C/C(=N\Nc1ncc(Cl)cc1Cl)c1cccs1,5.17 µM (active)
3,CC(=O)Nc1cccc(Nc2nc(-c3cccs3)nc3ccccc23)c1,inactive
4,C=CCn1c(SCc2c(C)noc2C)nc2sc3c(c2c1=O)CCC(C)C3 (centres undefined),inactive
5,CC[C@]12c3[nH]c4cc(CCC(=O)N(C)C)ccc4c3CCN1C(=O)[C@@H](CC(=O)NCc1ccco1)C[C@@H]2C(=O)N1CCN(C(=O)c2ccco2)CC1,inactive
6,COc1cc(/C=N/N2CCN(c3ccccc3)CC2)ccc1OC(C)=O,inactive
7,O=C(Cn1cnc2ccccc2c1=O)NNC(=O)c1ccccc1F,inactive
8,Cc1noc(C)c1C(=O)Nc1ccccn1,inactive
9,O=C(CSc1nccn1-c1cccc(F)c1)NC1CCCC1,inactive
10,COc1ccccc1OCCCC(=O)Nc1ccc2c(c1)OCCO2,inactive
11,O=C(Nc1cccnc1)c1noc2c1CCCCC2,2.31 µM (active)
12,Cc1ccc(OCCCC(=O)Nc2ccc3c(c2)OCCO3)cc1,inactive
13,CCn1c(SCC(=O)Nc2ccc3c(c2)OCCO3)nnc1C(C)C,inactive
14,Cc1ccnc(SCC(=O)Nc2cccc(S(=O)(=O)N3CCOCC3)c2)n1,inactive
15,CCOC(=O)c1cnc(SCc2nc(N)nc(Nc3ccc(OC)cc3)n2)nc1N,inactive
16,Cc1ccc(S(=O)(=O)N2CCN(C(=O)COC(=O)CNC(=O)c3ccc(C(C)(C)C)cc3)CC2)c(C)c1,inactive
17,CC(=O)Nc1cccc(-c2cnc3ccccc3n2)c1,10.3 µM (active)
18,O=C(CSc1nnc2n1CCCN2)c1ccccc1,inactive
19,C=CC[C@H](CC(=O)NCCO)C(=O)N[C@@H](COC(=O)[C@@H](CC=C)Cc1ccc(F)cc1)Cc1c[nH]c2ccccc12,inactive
20,O=C(Nc1ccc(Cl)cn1)c1ccc2c(c1)OCCO2,1.16 µM (active)
21,O=C(c1ccc(F)cc1)n1cc(C(=S)N2CCOCC2)c2ccccc21,inactive
22,CCCCCCOc1ccc(OC(=O)c2cccnc2)cc1,inactive
23,Cc1ccc(S(=O)(=O)NCCC(=O)Nc2cccc(S(N)(=O)=O)c2)cc1C,inactive
24,CCCc1cc(=O)[nH]c(SCC(=O)Nc2ccc(S(=O)(=O)N3CCCC3)cc2)n1,inactive

# Source: PubChem BioAssay AID504466 (National Center for Advancing Translational Sciences (NCATS), 2011)
